Most compounds without a hit are left out; they make up all but 9.2% or so of the library.
USP10 block = inhibitors of human USP10 deubiquitinase | inhibition, % at 20 µM | Q14694 | hit rate 1.1% among 47,000 | purified USP10, Ub-rhodamine fluorescence, 60 min | AID 1645856
OTUD3 block = inhibitors of human OTUD3 deubiquitinase | Q5T2D3 | purified OTUD3, Ub-rhodamine fluorescence, 2 h | inhibition, % at 25 µM | hit rate 0.7% among 47,000
USP7 block = human USP7 deubiquitinase inhibition; inhibition, % at 20 µM; purified USP7, Ub-rhodamine cleavage fluorescence; AID 1645854; Q93009; hit rate 0.3% among 47,000
USP17 inh = human USP17-like deubiquitinase inhibition; A8MUK1; inhibition, % at 50 µM; purified USP17, Ub-rhodamine cleavage fluorescence, 3 h; AID 1645855; hit rate 6.5% among 47,000
UCHL1 inh = blocks human UCHL1 ubiquitin-rhodamine cleavage; P09936; purified UCHL1, Ub-rhodamine cleavage fluorescence; inhibition, % at 20 µM; hit rate 0.2% among 47,000
USP8 inh = human USP8 deubiquitinase inhibition | P40818 | purified USP8, Ub-rhodamine cleavage fluorescence, 30 min | inhibition, % at 20 µM | hit rate 4.2% among 47,000
* marks the source's active call; other numbers are inactive results; nt = not tested or not shown. Cut-off read from the data, not from the text of the source: active = inhibition above about 30%; inactive = the rest.

SMILES	USP10 block	OTUD3 block	USP7 block	USP17 inh	UCHL1 inh	USP8 inh
C=C/C(C)=C/[C@@]1(C)SC(=O)C(C)=C1O	18.3	29.8	-9.1	26.3	21.3	41.0*
O=C(Nc1nc2ccccc2s1)c1ccc2c(c1)C(=O)N(Cc1cccnc1)C2=O	6.8	0.6	4.1	58.4*	3.0	5.4
COc1ccc(Cn2c3c(c(=O)[nH]c2=O)CN(CCc2ccccc2)CN3)cc1	3.5	0.2	-16.0	3.5	-0.6	-20.7
CCCCC(C)/C=C(C)/C=C(\C)C(N)=O (configuration not stated)	7.5	13.5	4.5	26.8	7.5	5.9
CCC(=O)Nc1ccc2c(c1)nc(CSc1nccc(C)n1)n2CC	1.6	-1.8	0.8	-5.1	-0.9	-33.5
O=C1OC2CC1N(C(=O)c1cc(-c3ccccc3)n[nH]1)C2 (configuration not stated)	-3.3	-3.2	-7.5	-18.7	-0.6	-3.7
Cc1nc(CO[C@H]2CN(C(=O)CC3CC3)[C@@H]3COC[C@H]23)cs1	-3.3	-1.4	0.3	-25.0	-1.2	-130.2
O=c1c(-c2ccc(O)cc2)coc2cc(O)cc(O)c12	1.8	-10.3	1.9	-6.4	-1.8	5.6
O=C(Nc1ccc(F)cc1Cl)c1nc(-c2ccncc2)no1	3.0	13.9	1.0	16.1	-0.2	-8.1
COc1cccc(NC(=O)c2cc(-c3ccccn3)nc3ccccc23)c1	-9.1	-33.0	-4.5	-22.9	-4.3	-0.9
Cc1nnc(SCC(=O)Nc2ccc3[nH]c(=O)[nH]c3c2)n1Cc1ccccc1	-1.6	4.5	1.4	42.5*	1.7	-20.6
CCc1cc2cc3c(cc2nc1SCC(=O)Nc1cccc(C(C)=O)c1)OCO3	3.6	-4.0	1.4	62.6*	-2.7	3.8
CN1c2ccc(Cl)cc2-c2nc(SCC(=O)Nc3ccc(F)cc3)ncc2S1(=O)=O	10.9	18.8	2.7	7.0	-2.5	50.3*
Cc1cc(C(F)(F)F)c2c(N)c(C(=O)Nc3cccc(C(F)(F)F)c3)sc2n1	-0.9	-185.6	-2.1	-155.4	-4.4	-26.3
O=S(=O)(c1ccccc1F)N1CCN(c2cc(-c3ccncc3)[nH]n2)CC1	-0.3	3.1	-1.5	-17.6	0.7	-9.3
CCN(C=C1NC(=O)c2ccccc2N1)CC(=O)Nc1ccc(Cl)c(C(F)(F)F)c1	-2.6	-5.6	-10.6	-0.5	5.6	30.3*
CC(C)CC1Nc2ccc(C(=O)N3CCN(c4ccccn4)CC3)cc2NC1=O (configuration not stated)	4.4	14.4	7.7	21.3	4.6	53.3*
Cc1noc(C2CN(C(=O)NCc3ccc(Cl)cc3)C2)n1	-1.7	6.3	-4.4	0.1	2.1	-7.8
O=C(NC(Cc1ccccc1)c1nc2ccccc2[nH]1)c1ccccc1-c1ccccc1 (configuration not stated)	-3.5	-12.1	1.1	40.4*	0.0	54.0*
O=C(Nc1ccc2c(c1)OCO2)c1cc(-c2ccco2)on1	-0.5	17.4	-7.4	44.3*	6.8	7.0
O=C(Cn1cccc1-c1nc(-c2ccccc2)cs1)N1CCOCC1	8.6	-4.2	0.6	73.5*	-0.2	18.7
Cc1nc(Nc2ncc(C)s2)cc(C2CN(C(=O)Cc3ccccc3)CCO2)n1 (configuration not stated)	2.7	13.0	-1.9	38.4*	1.4	-15.3
NC(=O)COC(=O)c1cccnc1Nc1cccc(C(F)(F)F)c1	2.3	-13.6	-9.8	-13.2	0.6	-7.9
Cc1nnc(SCC(=O)Nc2ccccc2Cl)n1Cc1ccccc1	0.1	-10.6	-5.3	-5.5	0.3	-4.0
Cc1ccc(N2CC(c3nc4ccccc4n3CCCOc3ccccc3)CC2=O)cc1 (configuration not stated)	14.3	4.1	6.7	60.5*	7.0	23.7
CC(C)c1ccc(NC(=O)c2c(-c3ccccc3)nnc3ccccc23)cc1	0.0	3.0	5.4	8.4	1.2	18.3
CCOC(=O)c1c(-c2ccccc2Cl)csc1NC(=O)CNc1cccc(O)c1	10.8	-3.9	3.7	31.6*	6.2	22.7
CCc1sc(C(=O)C(C#N)C(=O)Nc2ccccc2)cc1C (configuration not stated)	-10.2	-28.3	-28.6	-29.2	-38.7	-43.4
Cc1cccc(NC(=O)CN2C(=O)CC(c3ccccc3)S(=O)(=O)c3ccccc32)c1C (configuration not stated)	4.2	-6.9	0.5	51.2*	0.0	8.3
COc1ccc(Cn2c3c(c(=O)[nH]c2=O)CN(C2CCCCC2)CN3)cc1	18.8	27.1	-7.1	43.5*	17.7	18.0

Screening data (PubChem BioAssay)
